Results reported in publication PMC7862700, “An all-to-all approach to the identification of sequence-specific readers for epigenetic DNA modifications on cytosine”.

Tests used:
Assay in all cases: DAPPL (digital affinity profiling via proximity ligation, sequencing); 10 mM Tris-HCl pH 7.5, 50 mM NaCl, 1 mM DTT, 4% glycerol, room temperature, 30 min; GST-TFs on glutathione beads, 16-mer random dsDNA library, 0.1% formaldehyde crosslink after washing; high values mean tight binding
[1] = target: T1, FEV (Homo sapiens, UniProt Q99581 1-238); details: protein: recombinant; tags: N-terminal GST; dsDNA, one strand shown
T1 sequence: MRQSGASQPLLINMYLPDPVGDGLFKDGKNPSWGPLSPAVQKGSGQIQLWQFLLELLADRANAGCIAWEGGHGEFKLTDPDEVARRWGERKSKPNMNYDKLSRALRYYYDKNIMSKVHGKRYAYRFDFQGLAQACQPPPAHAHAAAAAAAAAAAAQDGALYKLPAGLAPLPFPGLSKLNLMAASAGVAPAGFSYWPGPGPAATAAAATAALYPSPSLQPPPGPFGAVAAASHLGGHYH
Summary of the method: (§1)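 Pools of DNA-barcoded human transcription factors, expressed in yeast as GST fusions on glutathione beads and combined with a tag-only sample, were incubated with 200 nmole of a 16-mer random double-stranded DNA library. Incubation took 30 min at room temperature in Tris/NaCl/DTT/glycerol buffer and was followed by washing, 0.1% formaldehyde crosslinking, proximity ligation (BsaI/T4 ligase, 1 h, 37 °C), PCR amplification and sequencing on an Illumina NextSeq500. Binding signal is the ratio of a hexamer's read frequency for a factor to its frequency for the tag-only sample.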

[2] = target: ETV5 (Homo sapiens, UniProt P41161 1-510); details: protein: recombinant; tags: N-terminal GST; dsDNA, one strand shown
Summary of the method: as §1

[3] = target: HSF1 (Homo sapiens, UniProt Q00613 1-529); details: protein: recombinant; tags: N-terminal GST; chain copies: 3; dsDNA, one strand shown
Summary of the method: as §1

[4] = target: T2, SPIC (Homo sapiens, UniProt Q8N5J4 1-248); details: protein: recombinant; tags: N-terminal GST; dsDNA, one strand shown
T2 sequence: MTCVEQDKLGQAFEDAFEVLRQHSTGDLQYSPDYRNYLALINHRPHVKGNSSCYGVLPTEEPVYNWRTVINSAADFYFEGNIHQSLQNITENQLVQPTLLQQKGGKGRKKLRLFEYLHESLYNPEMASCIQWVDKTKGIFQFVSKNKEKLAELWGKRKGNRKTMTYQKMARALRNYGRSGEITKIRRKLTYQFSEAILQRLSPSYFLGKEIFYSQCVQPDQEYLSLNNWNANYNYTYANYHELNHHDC
Summary of the method: as §1

[5] = target: ELF4 (Homo sapiens, UniProt Q99607 1-663); details: protein: recombinant; tags: N-terminal GST; dsDNA, one strand shown
Summary of the method: as §1

[6] = target: T3, ELK4 (Homo sapiens, UniProt P28324-2 1-405); details: protein: recombinant; tags: N-terminal GST; dsDNA, one strand shown
T3 sequence: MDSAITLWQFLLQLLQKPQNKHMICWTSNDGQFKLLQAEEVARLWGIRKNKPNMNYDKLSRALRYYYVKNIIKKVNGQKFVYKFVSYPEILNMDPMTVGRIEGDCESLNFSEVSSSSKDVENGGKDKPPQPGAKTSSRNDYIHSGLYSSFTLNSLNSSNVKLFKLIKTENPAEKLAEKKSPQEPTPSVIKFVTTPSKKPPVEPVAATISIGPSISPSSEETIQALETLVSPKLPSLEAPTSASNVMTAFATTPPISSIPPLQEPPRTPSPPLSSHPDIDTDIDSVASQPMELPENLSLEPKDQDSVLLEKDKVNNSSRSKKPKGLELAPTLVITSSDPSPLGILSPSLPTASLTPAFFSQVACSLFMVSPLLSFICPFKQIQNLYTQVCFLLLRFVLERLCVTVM
Summary of the method: as §1

[7] = target: T4, ETV2 (Homo sapiens, UniProt O00321 1-342); details: protein: recombinant; tags: N-terminal GST; dsDNA, one strand shown
T4 sequence: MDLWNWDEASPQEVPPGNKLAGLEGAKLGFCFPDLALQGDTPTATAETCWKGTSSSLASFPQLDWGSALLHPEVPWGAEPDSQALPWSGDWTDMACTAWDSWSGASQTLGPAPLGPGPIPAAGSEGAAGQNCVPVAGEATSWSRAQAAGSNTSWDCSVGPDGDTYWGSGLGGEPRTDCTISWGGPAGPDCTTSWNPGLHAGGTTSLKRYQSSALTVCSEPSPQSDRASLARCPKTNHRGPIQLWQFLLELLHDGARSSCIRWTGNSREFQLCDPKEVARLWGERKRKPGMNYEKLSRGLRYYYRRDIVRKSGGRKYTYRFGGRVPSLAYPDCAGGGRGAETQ
Summary of the method: as §1

[8] = target: T5, ELF3 (Homo sapiens, UniProt P78545 1-371); details: protein: recombinant; tags: N-terminal GST; dsDNA, one strand shown
T5 sequence: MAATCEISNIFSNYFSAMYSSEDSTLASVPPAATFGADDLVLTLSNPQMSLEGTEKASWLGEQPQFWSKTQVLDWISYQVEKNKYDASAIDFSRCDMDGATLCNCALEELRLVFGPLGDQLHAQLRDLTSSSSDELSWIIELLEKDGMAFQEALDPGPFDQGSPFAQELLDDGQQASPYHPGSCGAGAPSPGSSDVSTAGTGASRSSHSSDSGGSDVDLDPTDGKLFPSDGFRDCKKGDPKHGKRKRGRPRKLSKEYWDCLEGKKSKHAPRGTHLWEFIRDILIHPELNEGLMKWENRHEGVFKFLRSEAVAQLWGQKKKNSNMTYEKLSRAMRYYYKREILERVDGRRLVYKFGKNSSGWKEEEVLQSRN
Summary of the method: as §1

[9] = target: CRX (Homo sapiens, UniProt O43186 1-299); details: protein: recombinant; tags: N-terminal GST; dsDNA, one strand shown
Summary of the method: as §1

[10] = target: ETV1 (Homo sapiens, UniProt P50549 1-477); details: protein: recombinant; tags: N-terminal GST; dsDNA, one strand shown
Summary of the method: as §1

Chain of ETV1 (P50549 whole entry): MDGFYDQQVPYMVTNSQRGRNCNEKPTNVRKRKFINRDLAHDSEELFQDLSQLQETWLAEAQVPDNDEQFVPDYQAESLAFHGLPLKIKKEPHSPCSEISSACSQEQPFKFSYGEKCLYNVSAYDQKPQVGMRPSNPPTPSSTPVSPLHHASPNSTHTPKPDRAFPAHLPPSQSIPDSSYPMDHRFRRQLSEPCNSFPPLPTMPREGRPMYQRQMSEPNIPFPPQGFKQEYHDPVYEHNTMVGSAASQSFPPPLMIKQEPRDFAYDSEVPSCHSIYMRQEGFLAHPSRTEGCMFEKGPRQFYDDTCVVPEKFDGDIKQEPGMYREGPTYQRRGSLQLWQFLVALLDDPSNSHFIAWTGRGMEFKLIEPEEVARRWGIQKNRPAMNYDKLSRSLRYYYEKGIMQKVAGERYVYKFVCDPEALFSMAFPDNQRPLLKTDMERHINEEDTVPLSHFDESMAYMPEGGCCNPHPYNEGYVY
Chain of HSF1 (Q00613 whole entry): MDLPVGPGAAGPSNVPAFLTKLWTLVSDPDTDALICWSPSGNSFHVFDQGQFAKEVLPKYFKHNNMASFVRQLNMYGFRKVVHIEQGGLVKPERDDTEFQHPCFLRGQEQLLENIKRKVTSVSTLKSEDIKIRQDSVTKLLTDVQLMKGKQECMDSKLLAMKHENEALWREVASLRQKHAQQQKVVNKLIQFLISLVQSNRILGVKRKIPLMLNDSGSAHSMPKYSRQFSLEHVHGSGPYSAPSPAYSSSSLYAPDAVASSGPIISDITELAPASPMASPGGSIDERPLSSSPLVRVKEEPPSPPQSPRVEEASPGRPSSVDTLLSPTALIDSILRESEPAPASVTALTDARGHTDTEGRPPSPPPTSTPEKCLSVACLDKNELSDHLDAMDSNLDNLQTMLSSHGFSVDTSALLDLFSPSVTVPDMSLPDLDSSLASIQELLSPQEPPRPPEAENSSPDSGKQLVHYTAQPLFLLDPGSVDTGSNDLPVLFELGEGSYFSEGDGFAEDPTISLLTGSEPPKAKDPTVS
Chain of ETV5 (P41161 whole entry): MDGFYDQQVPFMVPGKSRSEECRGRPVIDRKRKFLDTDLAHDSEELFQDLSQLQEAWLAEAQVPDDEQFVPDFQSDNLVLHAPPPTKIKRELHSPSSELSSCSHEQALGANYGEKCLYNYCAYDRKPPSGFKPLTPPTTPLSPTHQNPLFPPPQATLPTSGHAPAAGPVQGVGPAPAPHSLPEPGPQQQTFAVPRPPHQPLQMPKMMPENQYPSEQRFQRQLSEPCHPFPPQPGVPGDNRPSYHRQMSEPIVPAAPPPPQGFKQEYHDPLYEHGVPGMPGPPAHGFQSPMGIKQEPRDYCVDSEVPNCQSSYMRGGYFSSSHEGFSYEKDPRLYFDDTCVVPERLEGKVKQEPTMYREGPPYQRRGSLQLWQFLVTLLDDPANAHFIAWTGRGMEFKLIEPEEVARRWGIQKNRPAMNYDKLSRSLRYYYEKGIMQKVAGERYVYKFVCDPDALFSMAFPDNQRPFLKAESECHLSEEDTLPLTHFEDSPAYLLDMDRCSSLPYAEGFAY
Chain of CRX (O43186 whole entry): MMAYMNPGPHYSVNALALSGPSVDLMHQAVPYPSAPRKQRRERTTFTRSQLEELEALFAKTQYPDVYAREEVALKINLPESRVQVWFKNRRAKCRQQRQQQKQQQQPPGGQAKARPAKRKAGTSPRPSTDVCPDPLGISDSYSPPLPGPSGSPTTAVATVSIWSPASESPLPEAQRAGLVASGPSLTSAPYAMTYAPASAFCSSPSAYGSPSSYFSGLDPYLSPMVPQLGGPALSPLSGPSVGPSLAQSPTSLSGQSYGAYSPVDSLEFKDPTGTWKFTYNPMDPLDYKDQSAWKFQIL
Chain of ELF4 (Q99607 whole entry): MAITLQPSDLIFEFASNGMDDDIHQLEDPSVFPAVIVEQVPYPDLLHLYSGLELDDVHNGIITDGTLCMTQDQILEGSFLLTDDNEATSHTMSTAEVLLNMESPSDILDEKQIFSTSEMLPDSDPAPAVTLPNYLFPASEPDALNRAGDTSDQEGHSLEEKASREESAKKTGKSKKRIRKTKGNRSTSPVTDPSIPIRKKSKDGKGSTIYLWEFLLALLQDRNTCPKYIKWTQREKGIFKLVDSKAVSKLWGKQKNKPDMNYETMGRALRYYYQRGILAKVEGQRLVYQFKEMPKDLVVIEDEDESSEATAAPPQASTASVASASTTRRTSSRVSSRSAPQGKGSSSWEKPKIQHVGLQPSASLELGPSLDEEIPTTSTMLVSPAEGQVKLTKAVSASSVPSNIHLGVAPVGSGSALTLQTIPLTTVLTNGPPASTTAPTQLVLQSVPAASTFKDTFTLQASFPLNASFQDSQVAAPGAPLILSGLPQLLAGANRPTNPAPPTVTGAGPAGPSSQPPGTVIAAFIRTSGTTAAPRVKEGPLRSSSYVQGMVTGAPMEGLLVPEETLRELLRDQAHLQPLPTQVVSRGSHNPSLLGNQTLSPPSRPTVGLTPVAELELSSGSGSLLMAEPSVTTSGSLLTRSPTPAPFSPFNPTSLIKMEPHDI

CTCTGA
binding signal [1]: 1.23 fold enrichment (6-mer frequency, TF over GST control)
binding signal [2]: 1.15 fold enrichment (6-mer frequency, TF over GST control)
binding signal [3]: 1.06 fold enrichment (6-mer frequency, TF over GST control)
binding signal [4]: 1.24 fold enrichment (6-mer frequency, TF over GST control)
binding signal [5]: 1.23 fold enrichment (6-mer frequency, TF over GST control)
binding signal [6]: 1.15 fold enrichment (6-mer frequency, TF over GST control)
binding signal [7]: 1.12 fold enrichment (6-mer frequency, TF over GST control)
binding signal [8]: 1.09 fold enrichment (6-mer frequency, TF over GST control)
binding signal [9]: 1.08 fold enrichment (6-mer frequency, TF over GST control)
binding signal [10]: 1.3 fold enrichment (6-mer frequency, TF over GST control)
